PubChem BioAssay (NCI)
This is part of a sample that, as a whole, favours compounds with a hit. Of some 79,000 tested, about 15% had one in any assay. Values without a mark were called inactive. Active and inactive are the calls of the source. No stated cut-off is given here; in the data, active means growth inhibition above about 70%; inactive means the rest. Where a SMILES comes first, the peptide text is derived from it. The star is where a group is joined. Cbz = O=C(OCc1ccccc1)*

Test: NCI Yeast Anticancer Drug Screen. Data for the mlh1 rad18 strain (AID 175)
Details: S. cerevisiae mlh1 rad18 strain growth inhibition; at 50.0 µM; stronger effect = higher value
Procedure: Growth inhibition of yeast strains with defined genetic alterations is measured as a screen for potential anti-cancer activity. Selected strains with alterations in DNA damage repair or cell cycle control were exposed to compounds and growth inhibition was measured relative to vehicle treated controls. The strain used in this assay is mlh1 rad18

Row | SMILES | growth inhibition
1 | CNC(=O)Oc1ccc2c(c1)[C@]1(C)CCN(C)[C@@H]1N2C | -37.2%
2 | CCOC(=O)Nc1nc(-c2ccc(Br)cc2)cs1 | -17.9%
3 | Cc1cc(C)c(NC(=O)c2c(Cl)c(Cl)c(Cl)c(Cl)c2C(=O)O)c(C)c1 | 0.3%
4 | CCCCCN(CCCCC)C(=S)[S-].CCCCCN(CCCCC)C(=S)[S-].[Zn] | 60.8%
5 | CC(NC(=O)OCc1ccccc1)C(=O)NC(CO)C(N)=O (stereo not drawn) (Cbz-Ala-Ser-NH2; configuration not given here) | 8.1%
6 | N#CNC(=NCCO)NCCO | 26.6%
7 | CC1C=C(Br)C(=O)C(n2cnc3c(=O)n(C)c(=O)n(C)c32)O1 (stereo not given) | 34%
8 | Nc1ncnc2c1ncn2-c1ccccc1 | -17.4%
9 | COc1c(NC(=O)c2ccc(Cl)c(Cl)c2)cccc1[N+](=O)[O-] | -1.3%
10 | CCC(=O)C(CCN(C)C)c1ccccc1 (stereo not given) | -7.9%
11 | CS(=O)(=O)/C=C/c1ccccc1 | 0.75%
12 | O=C(c1ccc(Cl)cc1Cl)N(/N=C/C=C/c1ccccc1)c1nnc(-c2ccccc2)c(-c2ccccc2)n1 | 13%
13 | O=S(=O)(O)CO | 20.4%
14 | Cc1cc(-c2ccccc2)n(C(C(=O)c2ccccc2)c2ccccc2)n1 (stereo not given) | -15.2%
15 | CCN1C2=NCCN2C(=O)c2ccccc21 | 13.4%
16 | CC(C)(C)[Si](C)(C)Oc1cc(CO)cc2c1cc(=N)o[n+]2[O-] | -31.2%
17 | COc1cc(C=C2C(=O)OC(C)(C)OC2=O)cc(OC)c1OC | 9.05%
18 | COC(=O)C(C)n1c(C)csc1=S (stereo not given) | -0.55%
19 | Cc1ccccc1[B-]12OCC[N+]1(CNC(=O)c1ccccc1O)CCO2 (stereo not given) | 8.5%
20 | NNC(=O)C(=O)N/N=C(\CCC(=O)Nc1ccc(Cl)cc1)Cc1nc2ccccc2s1 | 36.2%

Row | SMILES | growth inhibition
21 | O=c1c(O)c(-c2ccccc2)oc2c(CP(=O)(O)O)cccc12 | -18%
22 | CCCOc1ncnc2nc[nH]c12 | 19.7%
23 | CC1(C)N=C(N)N=C(N)N1c1cccc(CSc2ccccc2)c1 | -19.6%
24 | Cc1ccc(N=c2oc3c(ccc4ccccc43)nc2Nc2ccc(C)cc2)cc1 | -19%
25 | CCOC(=O)c1c(C(=O)Nc2ccccc2)c(-c2ccccc2)n(NC(N)=O)c1C | 2.95%
26 | O=[N+]([O-])c1ccc(S(=O)(=O)/N=C/c2ccccc2)cc1 | 12.3%
27 | CC(=O)C(N=NC1CCC(S(=O)(=O)NB2N=CS2)CC1)C(=O)Nc1ccccc1C (stereo not given) | 15.4%
28 | CC(C)SC(C)(NC(=O)C1C(C)(C)CCC1(C)C)C(=O)O (stereo not given) | -49.5%
29 | CCC=Nc1ccccc1CO | 5.4%
30 | COC(=O)N/N=C(/c1nc2ccc([N+](=O)[O-])cc2[nH]c1=O)C(O)c1ccc(OC)c(OC)c1 (stereo not given) | 6.2%
31 | O=CC(=C\c1cccs1)/C(C=O)=C\c1cccs1 | 88.5% (active)
32 | COc1cc(-c2nnc3n2NC=C(C(=O)O)S3)cc(OC)c1OC | 21.8%
33 | O=C(CS(=O)(=O)Cc1ccccc1)N1CCOCC1 | -27.5%
34 | CCC1(C#CCN2C(=O)c3ccccc3C2=O)C=CC2(CC1)OCCO2 (stereo not given) | 48.9%
35 | O=C(CSc1nnc(-c2ccccc2NC(=O)C(F)(F)F)c(=O)[nH]1)NC(=O)Nc1ccccc1 | 23.9%
36 | Cc1nn(-c2ccc(Cl)cc2)c2c1c(=O)[nH]c1ccccc12 | -5.05%
37 | CC(C)(C)C(N)=O | -1.25%
38 | CCOc1ccc2ccccc2c1 | -19.7%
39 | O=C(Nn1c(-c2ccccc2)nc2ccccc2c1=O)c1ccc([N+](=O)[O-])cc1 | 13.9%
40 | Nc1ccc2c(c1)C(=O)c1c(F)c(F)c(F)c(F)c1-2 | 11.9%
